Assay results as given in PubChem BioAssay.
The source made the active and inactive calls.

How the values were obtained:
[1] = system: Plasmodium falciparum Sir2 (PF13_0152, Sir2A); assay: pfSir2 binders on small-molecule microarrays, primary screen, biochemical, small-molecule microarray, 635 nm fluorescence (AID 1098); details: small-molecule microarray binding, fluorescence 635 nm; higher = more signal;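 further: score merges spot fluorescence intensity with its signal-to-noise ratio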
[2] = small-molecule microarray binders of probe aDKK1, primary screen, biochemical, biotinylated probe, 635/667 nm fluorescence (AID 1099); details: higher = more signal;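 further: score merges 667nm spot fluorescence with signal to noise across triplicate slides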
[3] = small-molecule microarray binders of probe aCHRDL2, primary screen, biochemical, biotinylated probe, 635/667 nm fluorescence (AID 1100); details: higher = more signal
[4] = splicing luciferase reporter signal modulators, primary screen, spliceosome inhibition project, cell-based, HEK293, splice +/- reporter (AID 1101); details: luminescence, 24 h, higher = more signal, called active from +8 up or from −8 down;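 further: HEK293 cells carrying a splicing-competent luciferase reporter gene; test concentration not given here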
[5] = target: Fibroblast growth factor 10 (Homo sapiens) (UniProt O15520); assay: FGF10 binders on small-molecule microarrays, primary screen, biochemical, small-molecule microarray, 635 nm fluorescence (AID 1102); details: FGF10 binding, fluorescence 635 nm, higher = more signal
Fibroblast growth factor 10 (Homo sapiens), sequence (O15520 whole entry, looked up): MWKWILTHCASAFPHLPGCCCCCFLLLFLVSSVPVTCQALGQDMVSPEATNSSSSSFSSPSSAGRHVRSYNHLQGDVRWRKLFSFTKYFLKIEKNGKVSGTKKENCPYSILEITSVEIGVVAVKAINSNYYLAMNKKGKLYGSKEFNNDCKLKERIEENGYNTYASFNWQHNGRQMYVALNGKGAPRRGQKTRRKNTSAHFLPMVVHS

[6] = system: glycogen synthase kinase-3 (GSK3A per assay name; protocol says GSK3B); assay: GSK3 binders on small-molecule microarrays, primary screen, biochemical, small-molecule microarray, 635 nm fluorescence, GSK3A (AID 1103); details: small-molecule microarray binding, fluorescence 635 nm; higher = more signal; further: the record names both GSK3A and GSK3B
[7] = target: Epidermal growth factor receptor (Homo sapiens) (UniProt P00533); assay: EGFR binders on small-molecule microarrays, primary screen, biochemical, small-molecule microarray, 635 nm fluorescence (AID 1104); details: EGFR binding, higher = more signal;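 further: score merges 667 nm emission intensity with spot signal to noise over triplicate slides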
Epidermal growth factor receptor (Homo sapiens), sequence (P00533 whole entry, looked up): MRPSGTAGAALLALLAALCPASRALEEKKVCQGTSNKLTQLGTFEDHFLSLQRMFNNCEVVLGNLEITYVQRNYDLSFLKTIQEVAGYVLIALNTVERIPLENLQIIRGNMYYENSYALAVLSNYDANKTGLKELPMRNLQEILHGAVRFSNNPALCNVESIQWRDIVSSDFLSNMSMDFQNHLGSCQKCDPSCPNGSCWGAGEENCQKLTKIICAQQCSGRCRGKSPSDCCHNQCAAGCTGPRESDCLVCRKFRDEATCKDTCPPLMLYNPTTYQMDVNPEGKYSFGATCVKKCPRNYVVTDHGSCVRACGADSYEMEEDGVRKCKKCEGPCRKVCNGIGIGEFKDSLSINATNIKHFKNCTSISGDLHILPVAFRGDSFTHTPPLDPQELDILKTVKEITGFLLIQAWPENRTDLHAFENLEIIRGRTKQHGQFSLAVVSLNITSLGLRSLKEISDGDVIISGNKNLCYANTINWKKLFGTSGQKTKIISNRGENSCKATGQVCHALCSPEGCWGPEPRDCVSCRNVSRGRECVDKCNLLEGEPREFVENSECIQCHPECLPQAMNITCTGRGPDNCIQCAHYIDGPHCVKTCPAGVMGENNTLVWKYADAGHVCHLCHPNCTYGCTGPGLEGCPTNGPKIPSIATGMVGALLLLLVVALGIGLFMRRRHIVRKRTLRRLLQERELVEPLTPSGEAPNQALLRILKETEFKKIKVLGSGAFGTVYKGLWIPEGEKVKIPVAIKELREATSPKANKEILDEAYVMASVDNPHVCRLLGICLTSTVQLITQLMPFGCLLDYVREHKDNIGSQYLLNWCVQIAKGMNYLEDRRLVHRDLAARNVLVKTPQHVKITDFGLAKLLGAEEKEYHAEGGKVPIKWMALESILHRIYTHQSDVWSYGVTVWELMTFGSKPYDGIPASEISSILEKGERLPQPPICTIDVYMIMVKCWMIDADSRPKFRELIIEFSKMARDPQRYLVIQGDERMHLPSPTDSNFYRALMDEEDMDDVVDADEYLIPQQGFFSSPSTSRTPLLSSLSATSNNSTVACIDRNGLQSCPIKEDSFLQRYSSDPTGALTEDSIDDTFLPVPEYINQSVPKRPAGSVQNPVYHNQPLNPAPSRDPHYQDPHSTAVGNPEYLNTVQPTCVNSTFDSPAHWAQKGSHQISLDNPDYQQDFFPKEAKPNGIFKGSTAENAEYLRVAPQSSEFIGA

[8] = target: Follistatin-related protein 3 (Homo sapiens) (UniProt O95633); assay: FSTL3 binders on small-molecule microarrays, primary screen, biochemical, small-molecule microarray, 635 nm fluorescence (AID 1105); details: FSTL3 binding, higher = more signal;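 further: score merges emission near 667 nm and signal to noise per printed spot across three slides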
Follistatin-related protein 3 (Homo sapiens), sequence (O95633 whole entry, looked up): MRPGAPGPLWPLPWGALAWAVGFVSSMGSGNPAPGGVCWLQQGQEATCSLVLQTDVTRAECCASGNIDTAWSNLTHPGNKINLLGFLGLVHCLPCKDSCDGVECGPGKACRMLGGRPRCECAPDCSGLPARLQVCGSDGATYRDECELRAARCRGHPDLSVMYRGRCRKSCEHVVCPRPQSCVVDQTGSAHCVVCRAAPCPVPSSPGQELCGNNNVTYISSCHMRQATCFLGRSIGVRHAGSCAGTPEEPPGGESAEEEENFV

[9] = target: Dickkopf-related protein 1 (Homo sapiens) (UniProt O94907); assay: DKK1 binders on small-molecule microarrays, primary screen, biochemical, small-molecule microarray, 635 nm fluorescence scan (AID 1106); details: DKK1 binding, higher = more signal;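 further: score merges emission near 667 nm with signal to noise over three replicate slides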
Dickkopf-related protein 1 (Homo sapiens), sequence (O94907 whole entry, looked up): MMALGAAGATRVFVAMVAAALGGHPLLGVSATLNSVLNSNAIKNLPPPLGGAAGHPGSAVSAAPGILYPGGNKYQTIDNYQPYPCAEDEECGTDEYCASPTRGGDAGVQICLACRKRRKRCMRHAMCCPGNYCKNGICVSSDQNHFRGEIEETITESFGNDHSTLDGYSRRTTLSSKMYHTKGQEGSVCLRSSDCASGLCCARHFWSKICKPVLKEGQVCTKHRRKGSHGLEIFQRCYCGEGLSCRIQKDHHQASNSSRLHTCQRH

[10] = system: Inhibin beta A chain (activin A); assay: INHBA (activin A) binders on microarrays, primary screen, biochemical, small-molecule microarray, 635 nm fluorescence scan (AID 1107); details: small-molecule microarray binding, higher = more signal;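 further: mouse activin A protein probed at 4.33 µg/mL on printed slides; score merges bound-protein fluorescence near 667 nm with spot signal-to-noise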
[11] = system: Human papillomavirus type 1a protein E7 (residues 44-93); assay: HPV1a E7 fragment binders on microarrays, primary screen, biochemical, small-molecule microarray, residues 44-93, 635 nm fluorescence (AID 1108); details: small-molecule microarray binding, fluorescence 635 nm; higher = more signal;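 further: E7 fragment applied at 1 µg/mL in TBST for 1 h at 4 C; score combines spot fluorescence with its signal to noise ratio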
[12] = modulators of HCV replicon luciferase signal, primary screen, HCV replication inhibitor project, Huh7 cells, luciferase reporter (AID 1109); details: 48 h, higher = more signal;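 further: huh7 hepatoma cells harbouring a luciferase neomycin HCV replicon reporter; luciferase luminescence as measure of HCV replicon replication; test concentration not given here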
[13] = target: Left-right determination factor 2 (Homo sapiens) (UniProt O00292); assay: LEFTY2 binders on small-molecule microarrays, primary screen, biochemical, small-molecule microarray, 635 nm fluorescence scan (AID 1110); details: LEFTY2 binding, higher = more signal
Left-right determination factor 2 (Homo sapiens), sequence (O00292 whole entry, looked up): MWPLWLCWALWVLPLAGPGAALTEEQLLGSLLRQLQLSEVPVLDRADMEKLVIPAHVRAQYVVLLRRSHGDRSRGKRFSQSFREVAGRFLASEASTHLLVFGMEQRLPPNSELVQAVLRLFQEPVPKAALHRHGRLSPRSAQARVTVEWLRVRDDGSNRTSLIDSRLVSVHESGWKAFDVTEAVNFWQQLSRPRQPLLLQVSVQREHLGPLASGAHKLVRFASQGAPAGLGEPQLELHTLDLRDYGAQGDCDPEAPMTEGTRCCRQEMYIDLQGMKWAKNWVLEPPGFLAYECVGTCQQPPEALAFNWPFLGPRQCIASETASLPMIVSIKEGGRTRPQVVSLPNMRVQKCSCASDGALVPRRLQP

[14] = target: Calmodulin-1 (Homo sapiens) (UniProt P0DP23); assay: CALM1 binders on microarrays, EGTA buffer, profiling panel, biochemical, small-molecule microarray, Cy5-labelled CALM1 (AID 1111); details: Cy5-CALM1 binding fluorescence, higher = more signal;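 further: labelled calmodulin applied in Tris saline Tween buffer holding calcium plus EGTA and DTT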
[15] = target: Calmodulin-1 (Homo sapiens) (UniProt P0DP23); assay: calcium-bound CALM1 binders on microarrays, profiling panel, artefact control for SMM control-protein annotation, biochemical, small-molecule microarray, Cy5-labelled CALM1, plus calcium (AID 1112); details: Cy5-CALM1 binding fluorescence, higher = more signal;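 further: score merges spot fluorescence with signal to noise from triplicate slides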
[16] = small-molecule microarray binders of probe aWnt5a, primary screen, biochemical, biotinylated probe, 635/667 nm fluorescence (AID 1113); details: higher = more signal;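 further: score merges 667 nm fluorescence intensity with signal-to-noise per printed feature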
[17] = small-molecule microarray binders of probe aShh, primary screen, biochemical, biotinylated probe, 635/667 nm fluorescence (AID 1114); details: higher = more signal;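 further: probe is biotin-labelled aShh protein from a stem cell growth factor screen; measures binding of labelled protein to compounds printed on the slide; score merges feature fluorescence at 667 nm with signal-to-noise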
[18] = small-molecule microarray binders of probe aNog, primary screen, biochemical, biotinylated probe, 635/667 nm fluorescence (AID 1115); details: higher = more signal;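 further: probe is biotinylated aNog protein used at 0.15 µg/mL for 1 h at 4 C; z-score combines 667 nm fluorescence of each spot with its signal to noise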
[19] = target: Torsin-1A-interacting protein 1 (Homo sapiens) (UniProt Q5JTV8); assay: LAP1 binders from COS7 cell lysate, primary screen, small-molecule microarray, 635/667 nm fluorescence (AID 1116); details: COS7-hLAP1 lysate binding, 635 nm fluorescence, higher = more signal
Torsin-1A-interacting protein 1 (Homo sapiens), sequence (Q5JTV8 whole entry, looked up): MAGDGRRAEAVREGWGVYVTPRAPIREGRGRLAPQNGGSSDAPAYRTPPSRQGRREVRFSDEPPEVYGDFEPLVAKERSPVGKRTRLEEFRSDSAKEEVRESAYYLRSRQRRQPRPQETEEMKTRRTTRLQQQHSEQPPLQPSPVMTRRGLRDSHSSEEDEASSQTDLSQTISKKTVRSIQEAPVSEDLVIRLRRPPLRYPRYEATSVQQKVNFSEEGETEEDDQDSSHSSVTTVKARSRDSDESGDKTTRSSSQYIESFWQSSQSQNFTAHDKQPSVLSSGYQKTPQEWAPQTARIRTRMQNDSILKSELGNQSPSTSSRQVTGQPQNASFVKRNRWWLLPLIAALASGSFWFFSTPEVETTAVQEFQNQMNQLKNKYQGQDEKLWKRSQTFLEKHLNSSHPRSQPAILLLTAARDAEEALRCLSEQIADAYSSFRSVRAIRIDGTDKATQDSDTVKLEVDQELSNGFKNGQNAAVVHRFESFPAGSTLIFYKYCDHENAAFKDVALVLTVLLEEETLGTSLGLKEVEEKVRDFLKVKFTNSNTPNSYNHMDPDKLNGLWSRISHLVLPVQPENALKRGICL

[20] = target: Alpha-bungarotoxin (Bungarus multicinctus) (UniProt P60615); assay: alpha-bungarotoxin binders on microarray, profiling panel, artefact control for SMM control protein annotation, biochemical, small-molecule microarray, Alexa647 label, 635/667 nm fluorescence (AID 1117); details: alpha-BTX-A647 binding fluorescence, higher = more signal
Alpha-bungarotoxin (Bungarus multicinctus), sequence (P60615 whole entry, looked up): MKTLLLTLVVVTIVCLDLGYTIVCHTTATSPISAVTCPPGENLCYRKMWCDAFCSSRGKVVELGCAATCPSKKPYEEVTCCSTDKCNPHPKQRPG

For `CN1C(=O)[C@]2(CCC(=O)OC(C)(C)C)N=C(c3ccc(OCCCO)cc3)O[C@@H]2c2ccccc21`, the composite z-score [1] was 1.14, the composite z-score [2] was -0.0732 and the composite z-score [3] was 0.651. The z-score [4] was -0.432 (inactive), the composite z-score [5] was 1.38 and the composite z-score [6] was 1.29. For the same compound, the composite z-score [7] was -0.0099, the composite z-score [8] was 0.659 and the composite z-score [9] was 0.297. The composite z-score [10] was 0.643, the composite z-score [11] was 1.45 and the z-score [12] was -2.88. For the same compound, the composite z-score [13] was -0.0515, the composite z-score [14] was 0.147 and the composite z-score [15] was -0.0006. The composite z-score [16] was 0.0279, the composite z-score [17] was 0.275 and the composite z-score [18] was 0.346. It also gave a composite z-score [19] of 0.973 and a composite z-score [20] of 1.14.

For `C[C@@H](OCc1ccccc1)C1NC(=O)[C@@]23C(=O)N[C@@H](Cc4ccccc4)C2[C@H](C)[C@@]2(C)O[C@H]2C3/C=C/C/C=C\CNC(=O)[C@H](Cc2ccccc2)NC1=O` (stereo not given in full), the composite z-score [1] was 0.21, the composite z-score [2] was -0.288 and the composite z-score [3] was -0.743. The z-score [4] was -0.708 (inactive), the composite z-score [5] was 1.35 and the composite z-score [6] was 0.297. It also gave a composite z-score [7] of 0.12, a composite z-score [8] of 0.869 and a composite z-score [9] of 0.443. It also gave a composite z-score [10] of 1.08, a composite z-score [11] of -0.677 and a z-score [12] of -0.963. The composite z-score [13] was 0.226, the composite z-score [14] was -0.629 and the composite z-score [15] was -1.15. The composite z-score [16] was -0.035, the composite z-score [17] was -0.304 and the composite z-score [18] was -0.289. The composite z-score [19] was 0.252 and the composite z-score [20] was -0.753.

`C=CCC(OC(C)=O)[C@@H]1[C@@H](N(Cc2ccc(-c3cccc(C(F)(F)F)c3)o2)C(=O)Cc2ccc(OC)cc2)c2cc(OCCCO)ccc2N1C(=O)c1ccc2ccccc2n1` (stereo not given in full) gave a composite z-score [1] of 0.51, a composite z-score [2] of -0.107 and a composite z-score [3] of 0.621. The z-score [4] was -0.492 (inactive), the composite z-score [5] was 0.104 and the composite z-score [6] was -1.24. For the same compound, the composite z-score [7] was -0.567, the composite z-score [8] was 0.0391 and the composite z-score [9] was 0.062. For the same compound, the composite z-score [10] was 1.58, the composite z-score [11] was -0.551 and the z-score [12] was 0.185. The composite z-score [13] was -0.323, the composite z-score [14] was -0.698 and the composite z-score [15] was -0.605. The composite z-score [16] was -0.0017, the composite z-score [17] was -0.0904 and the composite z-score [18] was 0.227. The composite z-score [19] was -0.366 and the composite z-score [20] was -0.362.

Work on `CC(C)CNC(=O)[C@@H]1c2ccccc2C(=O)N(C(C)C)[C@H]1c1ccc(CO)cc1` yielded a composite z-score [1] of 1.36, a composite z-score [2] of 0.0026 and a composite z-score [3] of 0.763. For the same compound, the z-score [4] was -1.26 (inactive), the composite z-score [5] was -0.787 and the composite z-score [6] was -0.221. The composite z-score [7] was -0.5, the composite z-score [8] was -0.573 and the composite z-score [9] was -0.382. It also gave a composite z-score [10] of 0.849, a composite z-score [11] of -0.043 and a z-score [12] of -0.972. The composite z-score [13] was -0.269, the composite z-score [14] was -0.451 and the composite z-score [15] was 0.0584. It also gave a composite z-score [16] of -0.24, a composite z-score [17] of -0.2 and a composite z-score [18] of 0.49. It also gave a composite z-score [19] of 1.58 and a composite z-score [20] of -0.75.

Work on `CC(C)(C)N1CC=CC23O[C@@H]4/C=C\CCCOC(=O)C4[C@H]2C(=O)N(CCCCCCO)[C@@H]3C1=O` (stereo not given in full) yielded a composite z-score [1] of 0.873, a composite z-score [2] of -0.204 and a composite z-score [3] of 0.63. For the same compound, the z-score [4] was -0.725 (inactive), the composite z-score [5] was -0.374 and the composite z-score [6] was -0.749. The composite z-score [7] was -0.741, the composite z-score [8] was 0.0927 and the composite z-score [9] was -0.857. For the same compound, the composite z-score [10] was 0.705, the composite z-score [11] was -0.802 and the z-score [12] was -0.762. For the same compound, the composite z-score [13] was -1.03, the composite z-score [14] was -0.558 and the composite z-score [15] was 0.337. The composite z-score [16] was -0.0873, the composite z-score [17] was 0.0952 and the composite z-score [18] was 0.382. For the same compound, the composite z-score [19] was 1.24 and the composite z-score [20] was -1.34.
